# Data: ChEMBL document CHEMBL1157539, “Thousands of chemical starting points for antimalarial lead identification” (Nature, 2010)
# Key:
# Assay type in all cases: functional
# [1] = test system: Plasmodium falciparum; experiment: GSK_TCMDC: Inhibition of Plasmodium falciparum 3D7 in whole red blood cells, using parasite LDH activity as an index of growth. Test compounds present at 2uM
# [2] = test system: Plasmodium falciparum; experiment: GSK_TCMDC: Inhibition of Plasmodium falciparum Dd2 in whole red blood cells, using parasite LDH activity as an index of growth. Test compounds present at 2uM
# [3] = test system: HepG2; experiment: GSK_TCMDC: Percent inhibition of human HepG2 cell line. Test compounds present at 10uM.
Compound,Inhibition [1] [%],Inhibition [2] [%],Inhibition [3] [%]
NCCCNc1nc(Nc2ccc(C(F)(F)F)cc2F)c2c(=O)[nH]ccc2n1.O=C(O)C(F)(F)F,95,15,23
CC(C)c1ccc(CN2CCCCC(NC(=O)c3cc(-c4cccc(F)c4)cs3)C2)cc1.O=C(O)C(F)(F)F (stereo not drawn),94,13,6
COc1ccc(-c2cccc(NC(=O)c3cccc(Cl)c3)c2)cc1CN1CCC(O)CC1.O=C(O)C(F)(F)F,98,16,38
COc1ccc(Cl)cc1N1CCN(CCCNC(=O)c2ccc(-c3nc4cnccc4[nH]3)c(Br)c2)CC1,86,15,5
Br.Cc1ccccc1OCCCON1C(=N)N=C(N)NC1(C)C,95,97,66
COc1ccc2nccc(N3CCC(NCCNCc4ccc5c(n4)NC(=O)CO5)C3)c2n1.Cl (stereo not drawn),100,47,0
FC(F)(F)c1ccc2[nH]c(-c3ccc(-c4ccc(CN5CCN(c6cnccn6)CC5)cc4)cc3)nc2c1.O=C(O)C(F)(F)F,99,50,21
CN(C)Cc1ccc(CN2CCN(CCOc3ccc(-c4ccc(Cl)cc4)cc3)CC2)o1,90,21,75
Cc1ccc(NC(=O)c2ccc(CN3CCCN(Cc4cccc(Cl)c4)CC3)cc2)cc1C.O=C(O)C(F)(F)F,84,18,41
CCC1CN(CCCn2c3ccccc3c3ccccc32)C(CC)CN1.Cl (stereo not drawn),89,0,69
C#CCCOc1ccc2ccccc2c1CNCCCCCCNCc1c(OCCC#C)ccc2ccccc12,100,65,100
Cc1ccc(F)cc1S(=O)(=O)Nc1ccc(CCN2CCC(N3CCCCC3)CC2)cc1,99,15,25
C=C(NC(=O)c1cc(C)cc(C)c1)C(=O)OC,95,0,21
O=C(O)C(F)(F)F.c1ccc(CNCc2cccc(-c3cccc(-c4nc5ccccc5[nH]4)c3)c2)cc1,100,38,12
CCOC(=O)C(NC(=O)Cc1ccccc1)C(C)C (stereo not drawn),96,98,39
CN(C)CC(=O)Nc1ccc(-c2ccc3ccnc(N)c3c2)cc1.O=C(O)C(F)(F)F,100,99,69
COc1ccc(-c2cnc(NCc3ccccc3)nc2)cc1CNC1CCN(C)CC1.O=C(O)C(F)(F)F,96,64,19
CC[C@H](C)[C@@H](C(=O)N1CCOCC1)N1CC[C@H](NS(=O)(=O)CC(C)(C)c2ccc(Cl)cc2)C1=O,100,95,0
CC(Oc1ccc(Cl)cc1)C(=O)NCCC1CCN(CCCCCNC(=O)/C=C/c2ccc(Cl)c(Cl)c2)CC1 (stereo not drawn),89,20,48
Cc1cccc(C(=O)N2CCN(Cc3cccc(NC(=O)c4cccs4)c3)CC2)c1.O=C(O)C(F)(F)F,95,95,5
CCOC(=O)C1=C(C)NC2=C(C(=O)CCC2)C1c1cn(Cc2ccc(Cl)cc2Cl)nc1-c1ccccc1 (stereo not drawn),100,96,0

Compound,Inhibition [1] [%],Inhibition [2] [%],Inhibition [3] [%]
N#Cc1cccc(NC(=O)Nc2ccc(-c3cccc(-c4nc5cc(F)ccc5[nH]4)c3)cc2)c1,100,100,64
O=S(=O)(Nc1ccc(CCN2CCC(N3CCCCC3)CC2)cc1)c1cccc(C(F)(F)F)c1,100,15,20
COc1cccc2cc(C(=O)N[C@@H](CC(C)C)C(=O)N[C@H](C=NNC(=O)OC(C)(C)C)CC(C)C)oc12,88,57,8
COc1ccc2nc(C)cc(Nc3ccc(Oc4ccc(Cl)cc4)c(Cl)c3)c2c1,100,100,48
CCOc1ccc(C(C)NC(=O)C2COc3ccccc3O2)cc1OCC (stereo not drawn),100,100,0
COc1ccc2nccc(N3CCN(CCNCc4ccc5c(n4)NC(=O)CO5)CC3)c2n1.Cl,98,12,10
COc1ccc2ncc(Cl)c(CCN3CCC(NCc4ccc5c(n4)NC(=O)CS5)CC3)c2c1.Cl,100,34,26
Cc1cccc(C)c1CNc1cccc(-c2nc(C)c(C)[nH]2)c1.Cl,99,44,58
COc1ccc(-c2cnc3[nH]cc(-c4ccc(CCC(=O)O)cc4)c3c2)cn1.O=C(O)C(F)(F)F,98,95,25
O=C(/C=C/c1ccc(Cl)cc1)NCCCCCN1CCCC(C(=O)Nc2ccc(Cl)cc2)C1 (stereo not drawn),94,6,24
O=C(Nc1cccc(-c2ccc(-c3nc4ccccc4[nH]3)cc2)c1)Nc1ccc(F)c(F)c1F,100,38,45
CC(=O)Nc1nc(C(=O)Nc2cccc(-c3cccc(-c4nc5cccc(C)c5[nH]4)c3)c2)cs1,100,94,28
COc1ccc(CNC(=O)c2cnc3cc(-c4c(C)noc4C)ccc3c2Nc2ccccc2C(C)(C)C)cc1.Cl,99,69,9
CCNc1cc(C(=O)N[C@@H](Cc2ccccc2)[C@H](O)CNC(C)Cc2cccc(Cl)c2)cc(N2CCCCS2(=O)=O)c1.Cl (stereo partly drawn),98,77,0
N=c1cc(C=Cc2ccc(O)cc2)[nH]c2ccccc12,100,14,15
CCCCC(=O)NC(c1cccs1)c1cc(Cl)c2cccnc2c1O (stereo not drawn),93,90,50
O=C(/C=C/c1ccccc1O)N1CCC(CCN2CCC(c3c[nH]c4ccccc34)CC2)CC1,100,15,46
N#Cc1ccc(N2CCN(Cc3ccc(-c4ccc(-c5nc6cc(F)ccc6[nH]5)s4)cc3)CC2)nc1.O=C(O)C(F)(F)F,100,78,12
COc1c(C2CCN(CCCCNC(=O)c3cccc(-c4ccc(C(F)(F)F)cc4)c3)CC2)ccc2c1CCCC2,92,45,50
CC(C)(C)Nc1cc(C2CC2)nc(-c2ccccn2)n1,88,75,0
CC(C)CC(NC(=O)c1cc2ccccc2s1)C(=O)N1CCCCCC1c1ccc(C(C)(C)C)cc1 (stereo not drawn),91,39,23

Compound,Inhibition [1] [%],Inhibition [2] [%],Inhibition [3] [%]
O=S1(=O)C=C(c2ccccc2)CC1,97,44,57
O=C(N[C@@H](Cc1ccccc1)[C@H](O)CNC1CCCCC1)c1cc(C2CCCC2)cc(N2CCCC2=O)c1,100,98,17
Cc1cc(N2CCCCC2)nc2ccc(NC(=O)c3cc(=O)c4ccccc4o3)cc12,98,19,15
COc1ccc(CN2CCC(CN3CC4(OC3=O)c3ccccc3-c3ccccc34)C2)c(O)c1 (stereo not drawn),100,79,22
N#Cc1ccc(N(CCOc2ccc(Cl)cc2)Cc2ccccc2C(F)(F)F)cc1C(F)(F)F,91,64,3
CCCCCn1c(Sc2ccc(C#N)c([N+](=O)[O-])c2)nnc1-c1ccc(OC)cc1,88,44,8
CCOc1ccc(-c2nonc2NC(=O)c2ccccc2Cl)cc1OCC,100,100,3
CC(Oc1ccc(C(=O)c2ccc(F)cc2)cc1)C(=O)N1CCc2ccccc21 (stereo not drawn),95,95,9
Cc1cc(OCCCNc2nc(NCCc3ccc(O)cc3)nc(N3CCNCC3)n2)c(Cl)c(C)c1Cl.O=C(O)C(F)(F)F,99,8,54
O=C(Nc1cccc(C(F)(F)F)c1)NC1CCN(c2ccnc3cc(Cl)ccc23)C1.O=C(O)C(F)(F)F (stereo not drawn),100,89,18
Cc1ccc(C(=O)NC2C(=O)NC2c2ccccc2)c(C)c1 (stereo not drawn),90,0,7
O=C(COc1ccccc1Cl)N1CCc2cc3nccc(N4CCN5CCC[C@H]5C4)c3cc21,91,99,4
Cc1cc(N[C@@H](CC(C)C)C(=O)NCCCOC(C)C)nc(NCCc2ccc(F)cc2)n1.O=C(O)C(F)(F)F,87,19,5
Cc1ccccc1C1CCN(c2ccc(C(=O)Nc3ccccc3)cn2)CC1.O=C(O)C(F)(F)F,95,94,53
O=C(Nc1cccc(CN2CCN(C(=O)c3ccccc3)CC2)c1)c1cccs1.O=C(O)C(F)(F)F,95,97,15
O=CO.c1ccc(CCNc2ccnc(Nc3ccc4cn[nH]c4c3)n2)cc1,100,100,54
COc1ccc2nccc([C@@H](O)CN3CCC(NCc4ccc5sc(=O)[nH]c5c4)CC3)c2c1.O=C(O)C(=O)O,98,0,1
Cc1cc(OCCCn2ccnc2)ccc1-c1csc(/N=C(\N)NCc2ccccc2)n1,92,42,26
O=C(Nc1ccc(-c2cccc(-c3nc4cc(C(F)(F)F)ccc4[nH]3)c2)cc1)c1ccc(=O)[nH]n1,87,13,72
